Laboratory results: the supplement of paper PMC8728848
Only a selection was taken, and the strongest signals are over-represented in it overall.

Assays:
Assay in all cases: glycan array binding signal (z-score within array); higher = stronger binding
Conditions in all cases: glycan notation: IUPAC condensed, linker removed
[1] = molecular target: Fuc(a1-2)Gal(b1-3)[Fuc(a1-4)]GlcNAc(b1-2)Man(a1-3)[Fuc(a1-2)Gal(b1-3)[Fuc(a1-4)]GlcNAc(b1-2)Man(a1-3)]Man(b1-4)GlcNAc(b1-4)GlcNAc
Outline: (§1)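 Columns mapping to the same glycan were averaged after glycan names were converted to IUPAC-condensed notation. The data come from 3228 arrays in the Consortium for Functional Glycomics database, limited to those with an available protein sequence. Binding is reported as a within-array Z-score averaged across arrays of one protein sequence and across linkers.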

[2] = molecular target: Fuc(a1-2)Gal(b1-4)GlcNAc(b1-2)Man(a1-3)[Fuc(a1-2)Gal(b1-4)GlcNAc(b1-2)Man(a1-6)]Man(b1-4)GlcNAc(b1-4)[Fuc(a1-6)]GlcNAc
Outline: as §1

[3] = molecular target: Fuc(a1-2)Gal(b1-4)GlcNAc(b1-2)[Fuc(a1-2)Gal(b1-4)GlcNAc(b1-4)]Man(a1-3)[Fuc(a1-2)Gal(b1-4)GlcNAc(b1-2)Man(a1-6)]Man(b1-4)GlcNAc(b1-4)GlcNAc
Outline: as §1

[4] = molecular target: Fuc(a1-2)Gal(b1-4)GlcNAc(b1-3)[Fuc(a1-2)Gal(b1-4)GlcNAc(b1-6)]GalNAc
Outline: as §1

[5] = molecular target: Fuc(a1-2)Gal6S(b1-3)GlcNAc6S
Outline: as §1

[6] = molecular target: Fuc(a1-2)[Gal(a1-3)]Gal(b1-3)GalNAc
Outline: as §1

[7] = molecular target: Fuc(a1-2)[Gal(a1-3)]Gal(b1-4)GlcNAc(b1-3)[Fuc(a1-2)[Gal(a1-3)]Gal(b1-4)GlcNAc(b1-6)]GalNAc
Outline: as §1

[8] = molecular target: Fuc(a1-2)[GalNAc(a1-3)]Gal(b1-3)GalNAc(a1-3)[Fuc(a1-2)]Gal(b1-4)GlcNAc
Outline: as §1

[9] = molecular target: Fuc(a1-2)[GalNAc(a1-3)]Gal(b1-3)GalNAc(b1-3)Gal(a1-4)Gal(b1-4)Glc
Outline: as §1

[10] = molecular target: Fuc(a1-2)[GalNAc(a1-3)]Gal(b1-4)GlcNAc
Outline: as §1

[11] = molecular target: Fuc(a1-2)[GalNAc(a1-3)]Gal(b1-4)GlcNAc(b1-3)Gal(b1-4)GlcNAc(b1-3)Gal(b1-4)GlcNAc
Outline: as §1

[12] = molecular target: Fuc(a1-2)[GalNAc(a1-3)]Gal(b1-4)[Fuc(a1-3)]GlcNAc
Outline: as §1

[13] = molecular target: Fuc(a1-2)[GalNAc(a1-4)]Gal(b1-4)GlcNAc
Outline: as §1

[14] = molecular target: Fuc(a1-3)[Gal(b1-4)]GlcNAc6S
Outline: as §1

[15] = molecular target: Fuc(a1-3)[Gal3S(b1-4)]GlcNAc
Outline: as §1

[16] = molecular target: Fuc(a1-3)[Gal3S(b1-4)]GlcNAc6S
Outline: as §1

[17] = molecular target: Gal(a1-3)Gal(b1-4)GlcNAc(b1-2)Man
Outline: as §1

[18] = molecular target: Gal(a1-3)Gal(b1-4)[Fuc(a1-3)]GlcNAc(b1-2)Man(a1-3)[Gal(a1-3)Gal(b1-4)[Fuc(a1-3)]GlcNAc(b1-2)Man(a1-6)]Man(b1-4)GlcNAc(b1-4)GlcNAc
Outline: as §1

[19] = molecular target: Gal(b1-3)GalNAc(b1-4)Gal(b1-4)Glc
Outline: as §1

[20] = molecular target: Gal(b1-3)GlcNAc(b1-2)Man(a1-3)[Gal(b1-3)GlcNAc(b1-2)Man(a1-6)]Man(b1-4)GlcNAc(b1-4)[Fuc(a1-6)]GlcNAc
Outline: as §1

[21] = molecular target: Gal(b1-3)GlcNAc(b1-3)Gal(b1-4)GlcNAc(b1-2)[Gal(b1-3)GlcNAc(b1-3)Gal(b1-4)GlcNAc(b1-6)]Man(a1-6)[Gal(b1-3)GlcNAc(b1-3)Gal(b1-4)GlcNAc(b1-2)Man(a1-3)]Man(b1-4)GlcNAc(b1-4)[Fuc(a1-6)]GlcNAc
Outline: as §1

[22] = molecular target: Gal(b1-3)[Fuc(a1-4)]GlcNAc(b1-2)Man
Outline: as §1

[23] = molecular target: Gal(b1-4)GlcNAc(b1-2)Man(a1-3)[Gal(b1-4)GlcNAc(b1-2)Man(a1-6)][Gal(b1-4)GlcNAc(b1-4)]Man(b1-4)GlcNAc(b1-4)[Fuc(a1-6)]GlcNAc
Outline: as §1

[24] = molecular target: Gal(b1-4)GlcNAc(b1-3)Gal(b1-4)GlcNAc(b1-2)[Gal(b1-4)GlcNAc(b1-3)Gal(b1-4)GlcNAc(b1-6)]Man(a1-6)[Gal(b1-4)GlcNAc(b1-3)Gal(b1-4)GlcNAc(b1-2)Man(a1-3)]Man(b1-4)GlcNAc(b1-4)[Fuc(a1-6)]GlcNAc
Outline: as §1

[25] = molecular target: Gal(b1-4)GlcNAc(b1-3)Gal(b1-4)GlcNAc(b1-3)Gal(b1-4)GlcNAc(b1-2)[Gal(b1-4)GlcNAc(b1-3)Gal(b1-4)GlcNAc(b1-3)Gal(b1-4)GlcNAc(b1-6)]Man(a1-6)[Gal(b1-4)GlcNAc(b1-3)Gal(b1-4)GlcNAc(b1-3)Gal(b1-4)GlcNAc(b1-2)Man(a1-3)]Man(b1-4)GlcNAc(b1-4)[Fuc(a1-6)]GlcNAc
Outline: as §1

[26] = molecular target: Gal(b1-4)GlcNAc(b1-3)Gal(b1-4)GlcNAc(b1-3)Gal(b1-4)GlcNAc(b1-3)Gal(b1-4)GlcNAc(b1-3)Gal(b1-4)GlcNAc(b1-2)Man(a1-3)[Gal(b1-4)GlcNAc(b1-3)Gal(b1-4)GlcNAc(b1-3)Gal(b1-4)GlcNAc(b1-3)Gal(b1-4)GlcNAc(b1-3)Gal(b1-4)GlcNAc(b1-2)Man(a1-6)]Man(b1-4)GlcNAc(b1-4)[Fuc(a1-6)]GlcNAc
Outline: as §1

[27] = molecular target: Gal(b1-4)GlcNAc(b1-3)[GlcNAc(b1-6)]Gal(b1-4)GlcNAc
Outline: as §1

[28] = molecular target: Gal(b1-4)GlcNAc(b1-6)GalNAc
Outline: as §1

Gal3S(b1-4)GlcNAc = molecular target: Gal3S(b1-4)GlcNAc
Outline: as §1

B1: OGAN (protein)
chain: MVQKESQATLEERESELSSNPAASAGASLEPPAAPAPGEDNPAGAGGAAVAGAAGGARRFLCGVVEGFYGRPWVMEQRKELFRRLQKWELNTYLYAPKDDYKHRMFWREMYSVEEAEQLMTLISAAREYEIEFIYAISPGLDITFSNPKEVSTLKRKLDQVSQFGCRSFALLFNDIDHNMCAADKEVFSSFAHAQVSITNEIYQYLGEPETFLFCPTEYCGTFCYPNVSQSPYLRTVGEKLLPGIEVLWTGPKVVSKEIPVESIEEVSKIIKRAPVIWDNIHANDYDQKRLFLGPYKGRSTELIPRLKGVLTNPNCEFEANYVAIHTLATWYKSNMNGVRKDVVMTDSEDSTVSIQIKLENEGSDEDIETDVLYSPQMALKLALTEWLQEFGVPHQY
- glycan array binding signal (z-score) [1]: 0.055
- glycan array binding signal (z-score) [2]: -0.047
- glycan array binding signal (z-score) [3]: -0.036
- glycan array binding signal (z-score) [4]: -0.036
- glycan array binding signal (z-score) [5]: 0.263
- glycan array binding signal (z-score) [6]: 0.104
- glycan array binding signal (z-score) [7]: 0.056
- glycan array binding signal (z-score) [8]: 23.3
- glycan array binding signal (z-score) [9]: 7.17
- glycan array binding signal (z-score) [10]: -0.083
- glycan array binding signal (z-score) [11]: -0.044
- glycan array binding signal (z-score) [12]: -0.028
- glycan array binding signal (z-score) [13]: -0.033
- glycan array binding signal (z-score) [14]: -0.052
- glycan array binding signal (z-score) [15]: 0.055
- glycan array binding signal (z-score) [16]: -0.076
- glycan array binding signal (z-score) [17]: -0.037
- glycan array binding signal (z-score) [18]: -0.048
- glycan array binding signal (z-score) [19]: -0.029
- glycan array binding signal (z-score) [20]: -0.064
- glycan array binding signal (z-score) [21]: 0.166
- glycan array binding signal (z-score) [22]: -0.036
- glycan array binding signal (z-score) [23]: -0.086
- glycan array binding signal (z-score) [24]: -0.01
- glycan array binding signal (z-score) [25]: -0.03
- glycan array binding signal (z-score) [26]: -0.001
- glycan array binding signal (z-score) [27]: -0.059
- glycan array binding signal (z-score) [28]: -0.053
- glycan array binding signal (z-score) (Gal3S(b1-4)GlcNAc): -0.067
